Our source for the outcome and Potency values is PubChem BioAssay (NCATS).

Inconclusive results are not listed. Calls of active or inactive are those of the source. Unless noted, calls come from the whole dose curve; as a rule, active = well fitted curve in the direction sought with a large enough effect; inconclusive = small, poorly fitted or top-dose-only effect, or another doubt; inactive = no such curve, though single readings can be large; an effect the other way counts as inactive or inconclusive.

Test [1] deals with Ferritin light chain (Equus caballus) (UniProt P02791). Briefly: qHTS Validation Assay for Identification of Novel General Anesthetics (AID 2323). In outline: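 Apoferritin from horse spleen (10 uM) was mixed with 1-aminoanthracene at 50% saturation in PBS, then compounds were added. After 10 min at room temperature, fluorescence was read (ex 380 nm, em 535 nm) and normalized to free-probe and complex controls.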
Ferritin light chain (Equus caballus), sequence (P02791 2-175 limits assumed): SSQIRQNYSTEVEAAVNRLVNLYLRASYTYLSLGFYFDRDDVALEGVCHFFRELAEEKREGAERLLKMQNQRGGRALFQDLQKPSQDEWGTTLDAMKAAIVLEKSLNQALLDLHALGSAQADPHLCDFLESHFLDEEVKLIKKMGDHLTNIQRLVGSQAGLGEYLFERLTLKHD

In test [2] the target is ATP-dependent DNA helicase Q1 (Homo sapiens) (UniProt P46063). Briefly: qHTS Validation Assay for Inhibitors of RecQ-Like Dna Helicase 1 (RECQ1) (AID 2353). The method, boiled down: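 RECQ1T1 50 nM; forked duplex (20 bp + 30-nt ss tails) 200 nM, ATP 2 mM final; pH 8.0, 2 mM MgCl2, 2.5 ug/ml poly(dI-dC); 15 min compound preincubation; discontinuous kinetic read over 2 h at RT.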
ATP-dependent DNA helicase Q1 (Homo sapiens), sequence (P46063 whole entry, looked up): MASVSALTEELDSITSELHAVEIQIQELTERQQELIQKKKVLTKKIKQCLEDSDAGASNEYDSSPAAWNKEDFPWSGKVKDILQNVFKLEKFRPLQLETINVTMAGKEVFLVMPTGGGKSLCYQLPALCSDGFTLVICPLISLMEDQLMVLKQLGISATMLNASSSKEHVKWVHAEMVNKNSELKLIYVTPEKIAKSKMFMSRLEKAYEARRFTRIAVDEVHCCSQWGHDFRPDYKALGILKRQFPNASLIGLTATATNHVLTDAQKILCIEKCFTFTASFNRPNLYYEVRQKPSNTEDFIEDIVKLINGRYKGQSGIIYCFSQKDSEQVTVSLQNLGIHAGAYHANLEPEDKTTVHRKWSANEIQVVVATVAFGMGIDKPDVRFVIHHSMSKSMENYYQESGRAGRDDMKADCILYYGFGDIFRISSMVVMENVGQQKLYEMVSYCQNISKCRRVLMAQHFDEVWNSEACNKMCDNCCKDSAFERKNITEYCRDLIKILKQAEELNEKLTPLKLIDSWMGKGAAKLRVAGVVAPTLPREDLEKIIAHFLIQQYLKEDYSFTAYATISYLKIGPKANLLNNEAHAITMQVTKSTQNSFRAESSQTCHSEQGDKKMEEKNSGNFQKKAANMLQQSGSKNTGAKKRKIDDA

Test [3] deals with RecQ-like DNA helicase BLM (Homo sapiens) (UniProt P54132). The test is described as follows: qHTS Validation Assay for Inhibitors of Bloom's syndrome helicase (BLM) (AID 2364). The method, boiled down:
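BLM 50 nM in 25 mM Tris-HCl pH 8.0, 5 mM NaCl, 2 mM MgCl2, 1 mM DTT, 0.01% Tween-20, 2.5 ug/ml poly(dI-dC); 15 min cpd preinc, RT. Start: 200 nM forked DNA + 2 mM ATP (final). TAMRA read, 2 reads 2 h apart.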

Test [4] is described as follows: Cytometric Cell-Based qHTS for Inhibitors of the mTORC1 Signaling Pathway in MEF (Tsc2-/-, p53-/-) Cells (AID 2660).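 Note: Tsc2 and p53 null MEFs carrying empty vector with compound for 24 h; percent of cells above a phospho-rpS6 to PI ratio cutoff in each well.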 In outline: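 Immunofluorescence qHTS of rpS6 Ser235/236 phosphorylation: MEFs (Tsc2-/-, p53-/-) treated 24 h, 37 C, in DMEM + 10% FBS. Alexa-488 signal normalized to PI count, referenced to rapamycin (7.5 nM) and DMSO; PI cell number recorded for viability.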

Test [5] is described as follows: High Content Imaging Cell-Based qHTS for Inhibitors of the mTORC1 Signaling Pathway in MEF (Tsc2-/-, p53-/-) Cells (AID 2666).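 Note: percent of cells scored positive for phospho-rpS6 Ser235/236 immunostaining by imaging.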 To be noted: at 38.3 µM (top of the series). The method, boiled down:
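Inhibition of rpS6 phosphorylation is measured by immunofluorescence imaging in empty-vector Tsc2-/-, p53-/- mouse embryonic fibroblasts after 24 hrs compound exposure at 37 degree Celsius. Results are reported as % positive cells per well.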

Test [6] in a line: High Content Imaging Cell-Based qHTS for Inhibitors of the mTORC1 Signaling Pathway in MEF Cells (AID 2667).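 Note: Tsc2-/- p53-/- MEFs stably re-expressing wild-type Tsc2 exposed 24 h.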 The method, boiled down:
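Fixed-cell imaging of phospho-S6 (Ser235/236, Alexa-488) after 24 hrs of compound treatment at 37 degree Celsius. Signal was normalized to Hoechst, and thresholds from the highest and lowest wells split cells into % active versus % non-active.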

The nature of test [7]: Cytometry Cell-Based qHTS for Inhibitors of the mTORC1 Signaling Pathway in MEF cells (AID 2668).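 Note: Tsc2-/- p53-/- mouse embryonic fibroblasts stably re-expressing wild-type Tsc2; percent cells positive for phospho-rpS6 Ser235/236 relative to propidium iodide stain.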 In outline:
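Pathway inhibition in WT Tsc2-rescued Tsc2-/-, p53-/- MEFs is measured as the Alexa-488 phospho-rpS6 to propidium iodide intensity ratio after 24 hrs of compound at 37 degree Celsius. PI-stained cell number gives viability.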

Test [8] deals with Ubiquitin carboxyl-terminal hydrolase 2 (Homo sapiens) (UniProt O75604). The test is described as follows: qHTS Validation Assay for Inhibitors of Ubiquitin-specific Protease USP2a Using CHOP2 as the Reporter (AID 463106). The method, boiled down:
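Inhibition is expressed relative to NEM as the full-inhibition control, with concentration-response curves classed by fit quality, magnitude and activity. Enzyme (USP2 core, 10nM) meets 25nM Ub-CHOP2 after compound preincubation; readings are taken at 60min.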

For test [9], the target named is DNA polymerase III PolC-type (Bacillus subtilis (strain 168)) (UniProt P13267). The test is described as follows: qHTS Validation Assay for the Inhibitors of DNA Replication in Gram-Positive Bacteria (AID 485295).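 Note: reconstituted holoenzyme with PolC plus beta clamp SSB and primase; PicoGreen fluorescence of double-stranded DNA made on primed circular M13 template.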 In outline:
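Primed replication of single-stranded M13Gori by a four-protein B. subtilis holoenzyme is measured at room temperature. Double-stranded product is quantified by PicoGreen fluorescence after an EDTA stop; inhibition is scaled between DMSO and EDTA controls.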

Test [10] addresses Tumor susceptibility gene 101 protein (Homo sapiens) (UniProt Q99816). The test is described as follows: qHTS Validation Assay for Iinhibitors of HIV-1 Budding by Blocking the Interaction of PTAP/TSG101 (AID 485342; calls by dose curve). In outline:
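Fluorescence anisotropy measured PTAP-Tsg101 interaction. Final concentrations were 10 uM protein domain and 50 nM labeled peptide, equilibrated 20 min at room temperature.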

The nature of test [11]: qHTS Validation Assay to Find Inhibitors of Chronic Active B-Cell Receptor Signaling (AID 485345; active = well fitted curve in the direction sought with a large enough effect in the main read-out, with a control signal flat, not every such curve was filed as active). The method, boiled down:
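TMD8 ABC-DLBCL cells with dox-inducible green luciferase–IκBα fusion and red native luciferase; compounds 46 uM–3 nM, 4 h at 37C with doxycycline in 0.5% FBS IMDM. Green/red ratio normalized to basal and 10 uM MG-132.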

Test [12] concerns the target Beta-2 adrenergic receptor (Homo sapiens) (UniProt P07550). The test is described as follows: qHTS validation assay of beta-arrestin-biased ligands of beta2-adrenergic receptor (AID 485366). The method, boiled down:
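Agonism was measured as beta-arrestin recruitment to recombinant beta2-AR, releasing tTA to drive luciferase. Cells were exposed for 18 hr at 37 degrees C to a series up to 46 microM. %Activity from corrected luminescence gave concentration-response curves.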

The target in test [13] is ATP-dependent 6-phosphofructokinase (Trypanosoma brucei brucei) (UniProt O15648). Briefly: qHTS Validation Assay to Find Inhibitors of T. brucei phosphofructokinase (AID 485368). To be noted: outcome: dose series up to 57.5 µM. In outline:
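ADP-Glo luminescence, two-step: residual ATP depleted, then ADP converted to ATP for luciferase. Enzyme 1.25 nM, F6P 0.5 mM, ATP 0.1 mM, pH 8.0 TEA buffer, 45 min RT. Curves fitted and classed by quality and efficacy.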

Test [14] is described as follows: Quantitative high throughput screen for delayed death inhibitors of the malarial parasite plastid, 48 hour incubation (AID 488752). Note: nearly all actives have a fitted effect of over 65% in size. Note: potency is the fitted concentration of half-maximal effect. In outline:
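First, compound was pinned into RPMI 1640 medium containing 0.5% Albumax. Next, reporter-parasite-infected erythrocytes were added to 2% hematocrit and 0.1% parasitemia. After 48 h at 37 C under 5% CO2, luciferase detection reagent was added and luminescence read.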

The target in test [15] is Thioredoxin reductase 1, cytoplasmic (Rattus norvegicus) (UniProt O89049). The test is described as follows: qHTS Assay for Substrates of Mammalian Selenoprotein Thioredoxin Reductase 1 (TrxR1) (AID 488772).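 Note: a drop in NADPH fluorescence below the no-compound background marks a TrxR1 substrate.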 In outline: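 In this dual-purpose format, potential substrates are identified from the first fluorescence read after selenite addition, not from the 8-minute delta. Rat enzyme is preincubated with NADPH and then with compound at ~22 deg C.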
Thioredoxin reductase 1, cytoplasmic (Rattus norvegicus), sequence (O89049 whole entry, looked up): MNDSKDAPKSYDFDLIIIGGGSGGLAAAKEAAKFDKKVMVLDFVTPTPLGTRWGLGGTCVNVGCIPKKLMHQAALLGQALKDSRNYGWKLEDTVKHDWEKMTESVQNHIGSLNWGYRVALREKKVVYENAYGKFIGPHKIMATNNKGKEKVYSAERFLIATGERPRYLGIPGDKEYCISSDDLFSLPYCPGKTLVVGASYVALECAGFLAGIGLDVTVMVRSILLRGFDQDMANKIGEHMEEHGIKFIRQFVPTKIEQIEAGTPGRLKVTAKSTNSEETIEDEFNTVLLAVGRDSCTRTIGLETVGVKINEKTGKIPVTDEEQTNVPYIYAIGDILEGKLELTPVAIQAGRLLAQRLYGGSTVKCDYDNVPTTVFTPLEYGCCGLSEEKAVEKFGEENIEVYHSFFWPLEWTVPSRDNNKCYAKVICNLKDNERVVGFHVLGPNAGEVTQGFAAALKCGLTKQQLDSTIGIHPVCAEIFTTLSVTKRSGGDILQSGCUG

For test [16] the target is unchanged. The test is described as follows: qHTS Assay for Inhibitors of Mammalian Selenoprotein Thioredoxin Reductase 1 (TrxR1) (AID 488773).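 Note: drop in NADPH fluorescence over an 8 min run after selenite addition; nearly all actives have a fitted effect of over 40% in size.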 To be noted: Potency: inhibition. The method, boiled down:
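Inhibition is scored from the loss of NADPH fluorescence between first and last reads of an 8-min kinetic run. Selenite (400 uM) was the substrate, added after 15 min compound preincubation at room temperature.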

Test [17] addresses Flap endonuclease 1 (Homo sapiens) (UniProt P39748). Briefly: qHTS Validation Assay for the Inhibitors of Human Flap endonuclease 1 (FEN1) (AID 488816). In outline: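 Steps: add FEN1 (10 nM reagent) or buffer only; pin compounds; hold 15 min at room temperature; start with substrate, 50 nM final; read at 0 and 15 min; correct, normalize and fit a four-parameter Hill curve.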

Test [18] can be described thus: Validation screen for small molecules that induce DNA re-replication in MCF 10A normal breast cells (AID 463097). Note: nearly all actives have a fitted effect of over 60% in size. In outline:
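DNA re-replication was detected as a rise in nuclei with elevated Hoechst fluorescence after a 48 hr compound exposure of MCF 10A cells at 37 C.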

Test [19] is described as follows: Quantitative high throughput screen for delayed death inhibitors of the malarial parasite plastid, 96 hour incubation (AID 488745). Note: nearly all actives have a fitted effect of over 70% in size. Note: potency is the fitted concentration of half-maximal effect. In outline:
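Readout is firefly luciferase luminescence from an integrated reporter in P. falciparum; lower signal marks inhibited growth. Cultures at 2% hematocrit and 0.1% parasitemia were treated with compound across two generations (96 h, 37 C, 5% CO2).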

Ubiquitin carboxyl-terminal hydrolase 2 (Homo sapiens), sequence (O75604 whole entry, looked up): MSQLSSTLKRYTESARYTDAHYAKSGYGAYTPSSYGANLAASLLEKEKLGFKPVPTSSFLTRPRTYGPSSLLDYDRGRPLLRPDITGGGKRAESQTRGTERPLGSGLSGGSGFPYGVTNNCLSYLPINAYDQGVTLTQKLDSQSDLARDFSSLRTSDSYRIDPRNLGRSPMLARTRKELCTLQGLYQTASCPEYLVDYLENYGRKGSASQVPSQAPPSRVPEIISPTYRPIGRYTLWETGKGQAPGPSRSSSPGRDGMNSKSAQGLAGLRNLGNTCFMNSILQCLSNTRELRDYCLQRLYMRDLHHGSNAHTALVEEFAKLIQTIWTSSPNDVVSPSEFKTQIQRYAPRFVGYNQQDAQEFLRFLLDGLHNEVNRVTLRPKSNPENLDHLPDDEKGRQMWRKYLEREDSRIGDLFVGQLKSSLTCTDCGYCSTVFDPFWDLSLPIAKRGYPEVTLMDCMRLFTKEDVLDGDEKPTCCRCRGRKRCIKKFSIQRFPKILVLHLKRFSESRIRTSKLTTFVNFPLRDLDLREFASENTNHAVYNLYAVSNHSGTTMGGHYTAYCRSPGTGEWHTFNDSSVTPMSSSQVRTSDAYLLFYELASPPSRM
RecQ-like DNA helicase BLM (Homo sapiens), sequence (P54132 whole entry, looked up): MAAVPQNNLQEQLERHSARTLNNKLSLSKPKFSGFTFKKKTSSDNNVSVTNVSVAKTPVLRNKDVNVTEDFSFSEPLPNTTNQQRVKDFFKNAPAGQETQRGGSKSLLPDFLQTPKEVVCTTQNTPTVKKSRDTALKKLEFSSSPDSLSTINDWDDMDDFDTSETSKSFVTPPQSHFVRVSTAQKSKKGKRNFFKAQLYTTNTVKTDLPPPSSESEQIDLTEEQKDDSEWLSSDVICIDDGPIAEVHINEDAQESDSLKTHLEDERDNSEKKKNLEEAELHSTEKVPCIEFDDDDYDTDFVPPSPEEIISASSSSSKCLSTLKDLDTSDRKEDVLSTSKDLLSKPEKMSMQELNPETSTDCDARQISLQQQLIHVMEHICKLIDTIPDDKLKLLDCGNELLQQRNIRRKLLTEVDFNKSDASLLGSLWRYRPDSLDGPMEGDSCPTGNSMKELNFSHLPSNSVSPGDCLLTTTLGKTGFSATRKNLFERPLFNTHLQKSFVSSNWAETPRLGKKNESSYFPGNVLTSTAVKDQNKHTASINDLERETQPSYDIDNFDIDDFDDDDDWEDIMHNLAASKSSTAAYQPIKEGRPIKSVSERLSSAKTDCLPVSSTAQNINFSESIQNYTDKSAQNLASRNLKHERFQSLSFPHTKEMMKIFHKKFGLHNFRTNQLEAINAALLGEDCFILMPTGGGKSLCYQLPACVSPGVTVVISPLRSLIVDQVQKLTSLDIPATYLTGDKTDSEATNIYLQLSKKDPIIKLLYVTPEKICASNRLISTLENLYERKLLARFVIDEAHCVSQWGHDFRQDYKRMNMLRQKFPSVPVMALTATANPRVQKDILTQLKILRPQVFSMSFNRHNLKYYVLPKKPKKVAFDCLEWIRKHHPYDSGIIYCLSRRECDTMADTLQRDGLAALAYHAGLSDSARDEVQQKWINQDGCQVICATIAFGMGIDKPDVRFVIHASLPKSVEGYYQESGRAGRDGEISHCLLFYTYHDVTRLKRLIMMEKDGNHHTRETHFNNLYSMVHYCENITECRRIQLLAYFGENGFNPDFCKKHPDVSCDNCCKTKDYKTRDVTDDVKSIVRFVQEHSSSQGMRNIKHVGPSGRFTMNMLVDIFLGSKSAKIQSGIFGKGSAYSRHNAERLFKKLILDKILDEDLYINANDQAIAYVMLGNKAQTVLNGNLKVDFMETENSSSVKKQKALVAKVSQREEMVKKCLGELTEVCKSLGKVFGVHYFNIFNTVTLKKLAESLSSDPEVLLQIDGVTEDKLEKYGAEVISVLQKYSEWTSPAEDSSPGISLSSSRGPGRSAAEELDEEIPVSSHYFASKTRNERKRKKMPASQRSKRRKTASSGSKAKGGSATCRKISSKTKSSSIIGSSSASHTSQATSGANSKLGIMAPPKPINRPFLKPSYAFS
Flap endonuclease 1 (Homo sapiens), sequence (P39748 whole entry, looked up): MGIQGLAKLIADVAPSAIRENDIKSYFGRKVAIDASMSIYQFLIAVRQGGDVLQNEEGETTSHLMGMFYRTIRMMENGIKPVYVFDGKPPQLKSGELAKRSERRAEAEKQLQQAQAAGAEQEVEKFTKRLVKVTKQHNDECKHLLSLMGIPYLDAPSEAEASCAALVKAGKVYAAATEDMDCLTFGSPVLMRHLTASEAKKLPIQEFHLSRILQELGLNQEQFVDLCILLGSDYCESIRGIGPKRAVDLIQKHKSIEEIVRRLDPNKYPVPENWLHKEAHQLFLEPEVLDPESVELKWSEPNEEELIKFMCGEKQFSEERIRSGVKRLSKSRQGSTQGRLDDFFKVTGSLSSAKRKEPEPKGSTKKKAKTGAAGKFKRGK
ATP-dependent 6-phosphofructokinase (Trypanosoma brucei brucei), sequence (O15648 whole entry, looked up): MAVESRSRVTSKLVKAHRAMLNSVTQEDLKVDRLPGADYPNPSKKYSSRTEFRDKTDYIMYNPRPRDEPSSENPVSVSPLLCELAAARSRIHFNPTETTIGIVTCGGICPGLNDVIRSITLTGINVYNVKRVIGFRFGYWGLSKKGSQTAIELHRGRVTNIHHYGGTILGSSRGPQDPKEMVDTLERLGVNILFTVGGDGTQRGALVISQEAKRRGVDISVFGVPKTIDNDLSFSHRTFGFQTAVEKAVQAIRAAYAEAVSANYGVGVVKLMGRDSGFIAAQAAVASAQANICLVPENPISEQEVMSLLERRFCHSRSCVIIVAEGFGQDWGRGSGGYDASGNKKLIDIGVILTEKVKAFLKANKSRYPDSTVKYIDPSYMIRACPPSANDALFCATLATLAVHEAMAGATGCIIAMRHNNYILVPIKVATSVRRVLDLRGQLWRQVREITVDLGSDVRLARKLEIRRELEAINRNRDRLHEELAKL
Beta-2 adrenergic receptor (Homo sapiens), sequence (P07550 whole entry, looked up): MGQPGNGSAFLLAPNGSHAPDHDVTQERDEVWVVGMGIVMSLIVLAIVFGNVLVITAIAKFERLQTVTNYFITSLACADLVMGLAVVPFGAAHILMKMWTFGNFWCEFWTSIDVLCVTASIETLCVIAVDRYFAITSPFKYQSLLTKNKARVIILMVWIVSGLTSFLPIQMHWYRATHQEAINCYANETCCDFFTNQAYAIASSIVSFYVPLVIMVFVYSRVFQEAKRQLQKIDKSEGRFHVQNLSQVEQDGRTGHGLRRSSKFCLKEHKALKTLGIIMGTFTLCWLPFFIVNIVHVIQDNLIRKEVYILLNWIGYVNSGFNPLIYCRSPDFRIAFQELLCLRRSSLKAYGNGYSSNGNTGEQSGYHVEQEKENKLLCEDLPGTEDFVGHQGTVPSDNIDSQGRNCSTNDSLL
Tumor susceptibility gene 101 protein (Homo sapiens), sequence (Q99816 whole entry, looked up, the tested form may be a part): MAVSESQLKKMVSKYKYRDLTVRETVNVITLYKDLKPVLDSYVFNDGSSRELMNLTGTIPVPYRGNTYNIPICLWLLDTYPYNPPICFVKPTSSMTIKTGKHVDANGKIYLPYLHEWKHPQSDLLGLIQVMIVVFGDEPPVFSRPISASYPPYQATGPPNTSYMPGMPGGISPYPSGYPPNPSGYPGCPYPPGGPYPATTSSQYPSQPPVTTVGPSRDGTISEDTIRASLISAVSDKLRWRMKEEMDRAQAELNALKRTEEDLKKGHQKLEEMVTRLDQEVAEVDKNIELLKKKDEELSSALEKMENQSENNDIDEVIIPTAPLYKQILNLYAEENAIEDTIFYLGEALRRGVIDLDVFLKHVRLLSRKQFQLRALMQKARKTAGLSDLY

With `C1COC(NC(C2CC2)C2CC2)=N1`, the outcome in test [1], in [2], in [4], in test [5], in test [6] and in [7] was inactive. The call in test [8], in test [10], in test [11], in [12], in [13] and in test [15] was inactive. The Potency entry in test [3], in test [9], in test [14], in test [16] and in test [17] was “inactive” throughout.
On to `Cc1cn[nH]c1`, for which the compound was classed as inactive in test [1], in test [2], in [4], in [5], in test [6] and in test [7]. For the same compound, the result in test [8], in test [10], in [11], in test [12] and in [15] was inactive. Further, the Potency entry in [3], in test [18], in test [9], in [19], in [14] and in test [16] was “inactive” each time. Further, in [17], the Potency entry is “inactive”.
`O=c1[nH]cnc2[nH]ncc12`: the outcome in test [1], in test [2], in [4], in test [5], in [6] and in [7] was inactive. For the same compound, the compound was classed as inactive in test [8], in test [10], in test [11], in [12], in test [13] and in test [15]. For the same compound, the Potency result in [18], in test [9], in [19], in [14], in test [16] and in test [17] was “inactive” each time.
Consider `O=c1n(CCCN2CCN(c3cccc(Cl)c3)CC2)nc2ccccn12`, for which the result in test [1], in test [2], in test [4], in test [5], in [6] and in [7] was inactive. For the same compound, the outcome in [8], in [10], in test [12] and in test [15] was inactive. Also, the Potency result in [3], in [18], in test [9], in test [19], in test [14] and in test [16] was “inactive” each time. In addition, the Potency result in test [17] is “inactive”.
As to `CC(C)(C)NCC(O)c1ccc(O)c(CO)c1` (stereo unspecified), the call in test [1], in test [2], in [4], in test [5], in test [6] and in test [7] was inactive. In addition, the compound was classed as inactive in test [8], in test [10], in test [11], in [13] and in test [15]. In addition, the Potency result in test [3], in test [18], in test [9], in [19], in test [14] and in test [16] was “inactive” each time.
As for `CCN(CC)CCCC(C)Nc1ccnc2cc(Cl)ccc12` (stereo unspecified), the call in test [1], in test [2], in test [4], in test [5], in test [6] and in test [7] was inactive. Besides, the result in test [8], in test [10], in [11], in test [12], in test [13] and in test [15] was inactive. Besides, the Potency result in [3], in test [18], in test [9], in [16] and in [17] was “inactive” throughout. The results for the Potency in [19] and in test [14] were 262 nM (active) and 165 nM (active), respectively.
